Test results taken from ChEMBL document CHEMBL3988442, “University of Dundee, Small-Polar-MMV Screening Library” (2021).
The campaign covered roughly 48,000 compounds. About 13,000 (27%) showed an effect of 50% or more. The list shows a part of the results.

Test system: Wolbachia pipientis
Test: Anti-Wolbachia Cell-Based Screen
Type: functional
Parameters: scale not given: in the data most compounds retested in dose-response had high values
Conditions: 5 µM

Compared with COc1ccc(CN(C(=O)C(C)SC)c2cnn(C)c2)c(OC)c1 (stereo not drawn), COc1ncccc1C(=O)NCC(C)Oc1cccnc1 (stereo not drawn) is lower in “Percent Effect” value: -2.56% for the first, -11.32% for the second.

Going from O=C1CC[C@H]2CN(Cc3ccc(Cl)s3)CC[C@H]2N1CCc1c[nH]cn1 to CN(CCc1ccccn1)C1CCCN(Cc2noc(C3CC3)n2)C1 (stereo not drawn), the “Percent Effect” value rises from -29.01% to 103.4%.

First: CCc1cc(NCCNc2ccncc2C)n2nc(C)c(C)c2n1
Second: CCc1cc(NCCNC(C)=O)nc(N2CCCC2)n1
The “Percent Effect” value of the first is higher: 11.08% for the first, 3.61% for the second.

First: Cc1noc(C)c1CN(C)C(=O)C1(NS(C)(=O)=O)CCCCC1
Second: CN(CC1(O)CCCCC1)C1CCCN(Cc2noc(C3CC3)n2)C1 (stereo not drawn)
The “Percent Effect” value of the first is lower: -10.96% for the first, 0.01553% for the second.

Going from CCc1nc(C)c(CN2CCOC(CCCC(C)C)C2)[nH]1 (stereo not drawn) to CCc1nc(CN2CCCC(N(C)CCn3cncn3)C2)no1 (stereo not drawn), the “Percent Effect” value rises from -5.664% to 8.167%.

First: COC[C@H]1CNC(=O)[C@@H]2CCN(Cc3ccc(F)cc3)CC[C@H]12.O=C(O)C(F)(F)F
Second: CCOCC1CN(Cc2ccoc2)Cc2nn(CC3CC3)cc21.O=C(O)C(F)(F)F (stereo not drawn)
The “Percent Effect” value of the first is lower: -11.52% for the first, -8.348% for the second.

Compared with CSc1nccc(N2CCN(C)C3(CCC(=O)N(CC4CC4)CC3)C2)n1 (stereo not drawn), O=C1c2cccnc2OC(CN2CCOCC2)CN1CC1CC1 (stereo not drawn) is higher in “Percent Effect” value: -14.1% for the first, 142% for the second.

First: O=C(NCC(F)(F)F)C1CSCN1S(=O)(=O)c1ccc(F)cc1 (stereo not drawn)
Second: CC(NCC(=O)NCC(=O)Nc1ccc(F)cc1)c1cccs1 (stereo not drawn)
The “Percent Effect” value of the first is lower: 3.931% for the first, 91.77% for the second.

Going from CC1N(CC2CC2)C(=O)COC12CCN(Cc1nccs1)CC2.O=C(O)C(F)(F)F (stereo not drawn) to CC1N(C)C(=O)COC12CCN(Cc1nccs1)CC2.O=C(O)C(F)(F)F (stereo not drawn), the “Percent Effect” value rises from -4.952% to 126.1%.

Compared with CC(C)CN1CCC2(CCN(Cc3nccs3)CC2)C1=O.O=C(O)C(F)(F)F, CN(C)C(=O)CN1CCC2(CCN(Cc3nccs3)CC2)C1=O.O=C(O)C(F)(F)F is lower in “Percent Effect” value: 1.148% for the first, -19.71% for the second.

Going from CN(C)C1COC2(CCN(Cc3nccs3)CC2)C1.O=C(O)C(F)(F)F.O=C(O)C(F)(F)F (stereo not drawn) to CN(C)C(=O)COCC1CN(Cc2cccs2)Cc2ncn(C)c21.O=C(O)C(F)(F)F.O=C(O)C(F)(F)F (stereo not drawn), the “Percent Effect” value rises from 52.92% to 100.2%.

Compared with CCc1ccc2c(c1)C(CCNC(=O)Cc1ccc(F)cc1)C(=O)N2 (stereo not drawn), CCC(NC(=O)NCC(=O)Nc1ccc(F)cc1)c1ccncc1 (stereo not drawn) is higher in “Percent Effect” value: 3.277% for the first, 13.9% for the second.

Compared with Cc1c(CNCC(C)Oc2cccnc2)c2ccccc2n1CC(N)=O (stereo not drawn), Cc1c(CNCCCOc2cccnc2)c2ccccc2n1CC(N)=O is lower in “Percent Effect” value: 60.46% for the first, -2.741% for the second.

First: Cc1cc2n(n1)CC(CNC1CCN(C(=O)c3ccco3)CC1)CN2 (stereo not drawn)
Second: CCOC(=O)N1CCC(N2Cc3ncccc3C2=O)CC1
The “Percent Effect” value of the first is higher: 7.634% for the first, -7.226% for the second.

First: COCCN1CCCC(O)(CN2CCCN(c3ncccn3)CC2)C1=O (stereo not drawn)
Second: CCN1CCCN(c2ncccc2C(=O)N2CCCCC2)CC1
The “Percent Effect” value of the first is higher: -4.112% for the first, -13.17% for the second.

Going from CN(CCCC#N)C1CCCN(Cc2noc(C3CC3)n2)C1 (stereo not drawn) to CN(CCS(C)(=O)=O)C1CCCN(Cc2noc(C3CC3)n2)C1 (stereo not drawn), the “Percent Effect” value rises from -8.895% to 107.2%.

Compared with CN(CCn1cccn1)C1CCCN(Cc2noc(C3CC3)n2)C1 (stereo not drawn), CN(CCc1cccs1)C1CCCN(Cc2noc(C3CC3)n2)C1 (stereo not drawn) is lower in “Percent Effect” value: 100.3% for the first, -17.24% for the second.

First: CN(Cc1cscn1)C1CCCN(Cc2noc(C3CC3)n2)C1 (stereo not drawn)
Second: Cc1cc(CN(C)C2CCCN(Cc3noc(C4CC4)n3)C2)no1 (stereo not drawn)
The “Percent Effect” value of the first is higher: 3.354% for the first, 1.987% for the second.

First: CN(CCc1ccncc1)C1CCCN(Cc2noc(C3CC3)n2)C1 (stereo not drawn)
Second: Cc1nc(CN2CCCC(N(C)CCc3ccncc3)C2)no1 (stereo not drawn)
The “Percent Effect” value of the first is higher: 107.5% for the first, -4.077% for the second.

Going from c1cncc(CN2CCC(NCCc3ccc4c(c3)CCO4)CC2)c1 to O=C1c2cccnc2OC(CN2CCOCC2)CN1Cc1cccs1 (stereo not drawn), the “Percent Effect” value rises from 11.75% to 106%.

Going from O=C1CCCCN1Cc1cccc(NC(=O)N2CCSCC2)c1 to O=C(NC1CCCCC1)N1CCC(N2Cc3ncccc3C2=O)CC1, the “Percent Effect” value falls from 7.58% to 2.597%.

Going from COc1cccc(C(C(=O)O)N2CCCN(C3CCCC3)CC2)c1OC (stereo not drawn) to COc1ccccc1C(NC(=O)C1CCCC1)c1noc(C)n1 (stereo not drawn), the “Percent Effect” value falls from 17.91% to -4.234%.

Compared with Cc1noc(C)c1CCN1CCCC1c1nc2cc(F)ccc2[nH]1 (stereo not drawn), Cc1cc(C2CCCN2CC(=O)N(CCC#N)c2ccccc2F)on1 (stereo not drawn) is higher in “Percent Effect” value: -25.67% for the first, 6% for the second.

First: CC(NC(=O)Nc1cccnc1N1CCCC1)c1nncn1C (stereo not drawn)
Second: CC(NCC(=O)Nc1ccc(N2CCCCCC2)cc1)c1cccs1 (stereo not drawn)
The “Percent Effect” value of the first is lower: -5.724% for the first, 140.9% for the second.

First: CCOc1ccc(S(=O)(=O)NCCCc2ccc(N(C)C)cc2)cc1C
Second: CN(CC(=O)NS(=O)(=O)c1cccs1)Cc1ccccc1
The “Percent Effect” value of the first is higher: 28.94% for the first, -0.04031% for the second.

Compared with Cc1cc(C)n(CCC(=O)OCC(=O)N2CCc3sccc3C2)n1, CN(C)C(=O)COCc1nn(C)c2c1CCN(Cc1ccco1)C2.O=C(O)C(F)(F)F is lower in “Percent Effect” value: 1.296% for the first, -2.792% for the second.

Going from CN(CC1CCCO1)c1nc(-c2cccnc2)nc2c1CCNCC2 (stereo not drawn) to O=C1c2cccnc2OC(CN2CCOCC2)CN1C1CCC1 (stereo not drawn), the “Percent Effect” value rises from -5.842% to 113.2%.

Going from CC(C)CCC(=O)NCc1ccc(N2CCCCC2)cc1 to CCCC(=O)NCc1ccc(N2CCCCC2)cc1, the “Percent Effect” value falls from 9.507% to -2.635%.

First: CC(C#N)CSc1ccccc1NCC(=O)Nc1ccc(F)cc1 (stereo not drawn)
Second: CN(CC(=O)NCC(=O)Nc1ccc(F)cc1)Cc1cccs1
The “Percent Effect” value of the first is lower: -2.506% for the first, 82.61% for the second.

Compared with O=C(Cc1cccs1)NCC(=O)Nc1cn[nH]c1, O=C(NCCNc1cncc(Br)c1)c1ccc(O)cc1 is higher in “Percent Effect” value: -3.119% for the first, -0.2825% for the second.

Compared with COc1ccc(NC(=O)N2CCCC2c2ccco2)cc1OC (stereo not drawn), COc1ccccc1C(NC(=O)C1CCC1)c1noc(C)n1 (stereo not drawn) is lower in “Percent Effect” value: 20.26% for the first, -10.07% for the second.

First: COc1cc(Nc2c(C#N)c(=O)n(C)c(=O)n2C)cc(OC)c1
Second: CNC(C(=O)OC)c1cc(F)ccc1F.Cl (stereo not drawn)
The “Percent Effect” value of the first is lower: 0.2169% for the first, 100.3% for the second.

First: CC(c1cc(F)ccc1F)N(C)CCS(=O)(=O)CCC(N)=O (stereo not drawn)
Second: COC(=O)C(NC(=O)C1CC1)c1cc(F)ccc1F (stereo not drawn)
The “Percent Effect” value of the first is lower: -2.852% for the first, 87.91% for the second.

Going from COC(=O)C(NC(=O)C1CCCC1)c1cc(F)ccc1F (stereo not drawn) to COC(=O)C(NC(=O)C1CCC1)c1cc(F)ccc1F (stereo not drawn), the “Percent Effect” value falls from 111.2% to 101.8%.

First: Cc1nc(C(NC(=O)C2CCCC2)c2ccccc2F)no1 (stereo not drawn)
Second: COC(=O)C(NC(=O)COC1CCCC1)c1cc(F)ccc1F (stereo not drawn)
The “Percent Effect” value of the first is lower: -17.79% for the first, 0.6159% for the second.

Going from COC(=O)C(NC(=O)c1cc(F)cc(F)c1)c1cccnc1 (stereo not drawn) to NC(=O)c1ccccc1-n1cc(-c2cccc(C(=O)O)c2)cn1, the “Percent Effect” value rises from 7.008% to 8.053%.

Going from O=C(NC1CC1)NC(c1cc(F)ccc1F)C1CC1 (stereo not drawn) to CC(C)N1CCC(Cc2cncc(-c3cccc(C(=O)O)c3)n2)CC1, the “Percent Effect” value rises from -0.2014% to 108.9%.

Compared with CNC(=O)C1CN(Cc2ccc(C#N)cc2F)c2ccccc2O1 (stereo not drawn), N#Cc1cccnc1NC1CCN(c2ccccc2OC(F)F)C1=O (stereo not drawn) is higher in “Percent Effect” value: -15.36% for the first, -11.66% for the second.

First: CC(C)C(=O)N1CCN(C(=O)c2cc(Cl)no2)[C@H]2CS(=O)(=O)C[C@H]21
Second: CC(C)N1CCC(CC(=O)NCc2cc(O)ncn2)CC1
The “Percent Effect” value of the first is higher: -5.437% for the first, -21.37% for the second.

Going from COc1ncccc1CNC(=O)N1CCC(CN2CCOCC2)CC1 to COc1ncccc1NC(=O)N1CCC(CN2CCOCC2)CC1, the “Percent Effect” value rises from -11.8% to 40.61%.

Compared with O=C(O)C(F)(F)F.O=C(O)C(F)(F)F.O=C(O)C(F)(F)F.c1cncc(C[C@H]2[C@H](N3CCOCC3)CCN2Cc2cccs2)c1, Cn1cnc2c1C(COCC1CCOCC1)CN(Cc1ccccn1)C2.O=C(O)C(F)(F)F.O=C(O)C(F)(F)F.O=C(O)C(F)(F)F (stereo not drawn) is lower in “Percent Effect” value: -5.101% for the first, -22.25% for the second.

First: Cc1cccc(C)c1C(=O)N1C[C@@H](CN2CCOCC2)[C@@H](CO)C1
Second: CCN1CC(CN2CCOCC2)Oc2ncccc2C1=O (stereo not drawn)
The “Percent Effect” value of the first is lower: -12.05% for the first, 121.1% for the second.

Compared with CCc1c(C)sc2ncnc(N3CC[C@@H](N4CCC(O)CC4)[C@H](O)C3)c12, CC(C)N1CCC(Cc2cc(-c3cccc(C(=O)O)c3)ncn2)CC1 is higher in “Percent Effect” value: -2.578% for the first, 121.9% for the second.

Going from O=C(O)c1cn(CC2CCCN(c3nc4ccccc4s3)C2)nn1 (stereo not drawn) to CC(C)N1CCC(Cc2cncc(-c3cccc(C(=O)O)c3)n2)C1 (stereo not drawn), the “Percent Effect” value rises from -26.21% to 113.7%.

Compared with CC(C)N1CCC(Cc2cc(-c3cccc(C(=O)O)c3)ncn2)C1 (stereo not drawn), CC(C)N1CCC(Cc2cnc(-c3cccc(C(=O)O)c3)cn2)C1 (stereo not drawn) is lower in “Percent Effect” value: -6.349% for the first, -8.094% for the second.

Compared with COCCN1CCC(CNc2nccc(-c3cnn(C)c3)n2)CC1, COCCN1CCC(Cc2cncc(-c3ccc(C(=O)O)cc3)n2)CC1 is higher in “Percent Effect” value: 12.08% for the first, 112% for the second.

Compared with COCCN1CCC(Cc2cncc(-c3ccc(C(=O)O)cc3)n2)C1 (stereo not drawn), Cc1cccc(CN2CCc3c(COCC(=O)N(C)C)nn(C)c3C2)n1.O=C(O)C(F)(F)F.O=C(O)C(F)(F)F is higher in “Percent Effect” value: -8.312% for the first, 1.951% for the second.

First: CCn1cc2c(n1)CN(Cc1ccoc1)CC2COCC1CC1.O=C(O)C(F)(F)F (stereo not drawn)
Second: CN(C)C(=O)COCC1CN(Cc2ccoc2)Cc2ncn(C)c21.O=C(O)C(F)(F)F.O=C(O)C(F)(F)F (stereo not drawn)
The “Percent Effect” value of the first is lower: -14.5% for the first, 111.6% for the second.

Going from Cc1cccc(CN2Cc3ncn(C)c3C(COCC(=O)N(C)C)C2)n1.O=C(O)C(F)(F)F.O=C(O)C(F)(F)F.O=C(O)C(F)(F)F (stereo not drawn) to CN(C)C(=O)COCC1CN(Cc2ccco2)Cc2ncn(C)c21.O=C(O)C(F)(F)F.O=C(O)C(F)(F)F (stereo not drawn), the “Percent Effect” value falls from 115.6% to 91.74%.
